From PubChem BioAssay AID540361 (National Center for Advancing Translational Sciences (NCATS), 2011)
Results filed as inconclusive are left out. The source made the active and inactive calls. Calls follow the shape of the dose curve; as a rule, active = well fitted curve in the direction sought with a large enough effect; inconclusive = small, poorly fitted or top-dose-only effect, or another doubt; inactive = no such curve, though single readings can be large or run the other way.

Target: Alpha-galactosidase A (Homo sapiens) (UniProt P06280)
Assay: Activators of Human alpha-Glucosidase as a Potential Chaperone Treatment of Pompe Disease: Alpha-Galactosidase Counter Screen
Conditions: purified human alpha-galactosidase, 4-MU fluorogenic substrate; series mostly up to 57.1 µM
Source text: Alpha-glucosidase is responsible for hydrolysis of terminal, non-reducing 1,4-linked alpha-D-glucose residues with release of alpha-D-glucose. It is a lysosomal hydrolase that is required for the degradation of a small percentage (1-3%) of cellular glycogen in human. Deficiency of this enzyme results in glycogen-storage disease type II (GSDII), also referred to as Pompe disease, an autosomal recessive disorder. Structurally normal glycogen is accumulated in lysosomes and cytoplasm in affected patients, primarily in muscle tissues. Excessive glycogen storage within lysosomes may interrupt normal functioning of other organelles and leads to cellular injury. In turn, this leads to enlargement and dysfunction of the entire organ involved (eg, cardiomyopathy and muscle weakness). It has reported that the improper folding and trafficking of alpha-glucosidase resulting from the genetic mutations may account for a significant number of Pompe patients. […] After screening for activators for alpha-glucosidase, we used this counter screen against alpha-galactosidase to test for specificity of the hits. NIH Chemical Genomics Center [NCGC] NIH Molecular Libraries Probe Production Centers Network [MLPCN] MLPCN Grant: MH086442-01 Assay Submitter (PI): Wei Zheng
This is a fluorogenic enzyme assay with 4-methylumbelliferyl-[…] as the substrate and human alpha-galactosidase as the enzyme preparation. Upon the hydrolysis of this fluorogenic substrate, the resulting product, 1. 4-methyllumbelliferone, can be excited at 365 nm and emits at 440 nm which can be detected by a standard fluorescence plate reader. Data were normalized to the controls for basal activity (without enzyme) and 100% activity (with enzyme). In the AC50 values were determined from concentration-response data modeled with the standard Hill equation. Assay buffer: 50 mM citric acid (titrated with potassium phosphate to pH 5.0), 0.005% Tween-20, pH 5.0. (pH 5.0 is an optimal condition for this enzyme assay) 1536-well assay protocol for the human alpha-galactosidase: (1) Add 2 ul/well of enzyme (4 nM final) (2) Add 23 nL compounds in DMSO solution. The final titration was 0.7 nM to 77 uM. (3) Add 1 ul of substrate (400 uM final) (4) Incubate at room temperature for 20 min. (5) Add 2 ul stop solution (1M NaOH and 1M Glycine mixture, pH 10) (6) Detect the assay plate in a ViewLux plate reader (PerkinElmer) with Ex=365 nm and Em=440nm. Keywords: Alpha-glucosidase, Pompe Disease, pharmacological chaperone, chaperone therapy, high throughput screening, alpha-glucosidase inhibitor, MLSMR, MLSCN, NIH Roadmap, qHTS and NCGC

Sequence of Alpha-galactosidase A (Homo sapiens) (P06280 whole entry, looked up): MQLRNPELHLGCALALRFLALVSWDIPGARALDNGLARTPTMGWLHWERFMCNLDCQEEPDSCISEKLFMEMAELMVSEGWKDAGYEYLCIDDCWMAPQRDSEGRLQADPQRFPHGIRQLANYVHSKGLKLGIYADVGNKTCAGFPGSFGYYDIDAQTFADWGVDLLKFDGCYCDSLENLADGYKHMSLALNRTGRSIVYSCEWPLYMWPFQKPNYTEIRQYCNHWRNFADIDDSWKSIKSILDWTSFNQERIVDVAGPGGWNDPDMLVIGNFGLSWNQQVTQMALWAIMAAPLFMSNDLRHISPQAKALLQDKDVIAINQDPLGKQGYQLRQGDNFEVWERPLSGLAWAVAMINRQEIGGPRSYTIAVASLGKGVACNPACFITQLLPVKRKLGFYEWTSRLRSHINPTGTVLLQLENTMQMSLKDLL

Compound | outcome
COc1ccc(C#Cc2c[nH]c(=O)c3cncnc23)cc1OC | inactive
CCCN1CNc2c(c(=O)[nH]c(=S)n2CCC(C)(C)C)C1 | inactive
O=S(=O)(c1ccc(Cl)cc1)N1CCN(c2nc(Nc3cc(Cl)ccc3O)nc3ccccc23)CC1 | inactive
CCCN1CNc2c(c(=O)[nH]c(=S)n2CCc2c(C)cccc2C)C1 | inactive
COc1ccc(CCn2c3c(c(=O)[nH]c2=S)CN(C(C)C)CN3)cc1OC | inactive
CCCN1CNc2c(c(=O)[nH]c(=S)n2CCc2cc(C)ccc2C)C1 | inactive
COc1ccc(CCn2c(=S)[nH]c(=O)c3nccnc32)cc1OC | inactive
CCCN1CNc2c(c(=O)[nH]c(=S)n2CCc2ccsc2)C1 | inactive
COc1ccc(CCn2c3c(c(=O)[nH]c2=S)CN(c2ccccc2)CN3)cc1OC | inactive
COc1ccc(CCn2c(=S)[nH]c(=O)c3c(C)cc(C)nc32)cc1OC | inactive
O=S(=O)(c1ccc(Cl)cc1)N1CCN(c2nc(-c3cccs3)nc3ccccc23)CC1 | inactive
OCCNc1nc(-c2cccs2)nc2ccccc12 | inactive
CCCN1CNc2c(c(=O)[nH]c(=S)n2CCc2ccc3c(c2)OCCO3)C1 | inactive
c1csc(-c2nc(NCC3CCCO3)c3ccccc3n2)c1 (stereo unspecified) | inactive
CCCN1CNc2c(c(=O)[nH]c(=S)n2CCc2ccc(C)c(C)c2)C1 | inactive
CCCN1CNc2c(c(=O)[nH]c(=S)n2Cc2ccc(OC)c(OC)c2)C1 | inactive
COc1ccc(C#Cc2cnc(Cl)c3cncnc23)cc1OC | inactive
COc1ccc(CCn2c3c(c(=O)[nH]c2=S)CN(C)CN3)cc1OC | inactive
COc1ccc(CCc2c[nH]c(=O)c3cncnc23)cc1OC | inactive
CCCN1CNc2c(c(=O)[nH]c(=S)n2CCc2cccc(C)c2C)C1 | inactive
CCCN1CNc2c(c(=O)[nH]c(=O)n2CCc2ccc(OC)c(OC)c2)C1 | inactive
